# Calls of active or inactive are those of the source.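 How the source made its calls: active means AC50 at most tenfold above the top tested concentration; inconclusive means flat fit with 30 to 70% activity, or a poor fit; inactive means AC50 over tenfold above the top dose.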
# Test: inhibition of yeast nuclear histone deacetylase activity – cell lysate, fluorescence, yeast nuclear extract, mechanism study for Sdo1 growth activator project, dose response (AID 463208)
# Details: yeast nuclear extract HDAC activity, fluorogenic substrate
row,Compound,AC50
1,CC(=O)N(C)C1C(=O)C(=O)c2ccccc2C1=O (configuration not stated),> 50 µM (inactive)
2,COc1ccc(-c2nc3ccccc3o2)cc1NC(=O)c1ccc(Br)o1,> 50 µM (inactive)
3,Cc1sc(NC(=O)c2ccnn2C)c(C#N)c1-c1ccc(F)cc1,> 50 µM (inactive)
4,Cc1ccc(NC(=O)c2ccc(NCC3CCCO3)c([N+](=O)[O-])c2)cc1 (configuration not stated),> 50 µM (inactive)
5,O=C(C(c1ccccc1)c1ccccc1)N(Cc1ccco1)C1CCS(=O)(=O)C1 (configuration not stated),> 50 µM (inactive)
6,CC(C)C(C(=O)Nc1cccnc1)N1C(=O)c2ccccc2C1=O (configuration not stated),> 50 µM (inactive)
7,Cc1sc(NC(=O)c2ccnn2C)c(C#N)c1-c1ccccc1,> 50 µM (inactive)

# Reference: PubChem BioAssay AID463208 (Broad Institute, 2010)
